Results on 19 compounds are retold here after PubChem BioAssay (NCATS).

Records with an inconclusive call do not appear. Activity calls are given as the source filed them. Calls follow the shape of the dose curve; as a rule, active = well fitted curve in the direction sought with a large enough effect; inconclusive = small, poorly fitted or top-dose-only effect, or another doubt; inactive = no such curve, though single readings can be large; an effect the other way counts as inactive or inconclusive.

Experiment [1] is described as follows: Quantitative High-Throughput drug screen in 47 multiple myeloma cell lines against the NCATS MIPE library collection: NCIH929_DSMZ cell viability assay (AID 1918978). Also: nearly all actives have a fitted effect of over 35% in size. Also: potency is read from the fitted curve at half-maximal effect. The conditions noted are these: NCI-H929 myeloma viability, CellTiter-Glo ATP, 48 h; series mostly up to 45.8 µM. In a few lines: (§1)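 Cells were exposed to library compounds for 48 hours, after which ATP was measured by CellTiter-Glo. Signal was taken as median relative luminescence units.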
(In general: In ATP-based viability assays light output follows the ATP content of the culture.)

Experiment [2] in a line: Quantitative High-Throughput drug screen in 47 multiple myeloma cell lines against the NCATS MIPE library collection: OCIMY1_PLB cell viability assay (AID 1918979). Also: nearly all actives have a fitted effect of over 35% in size. The note with it: OCI-MY1 myeloma viability, CellTiter-Glo ATP, 48 h; series mostly up to 45.8 µM. In short, it runs like this: as §1
Experiment [3] can be described thus: Quantitative High-Throughput drug screen in 47 multiple myeloma cell lines against the NCATS MIPE library collection: MM1S_ATCC cell viability assay (AID 1918980). Also: nearly all actives have a fitted effect of over 45% in size. Also: potency is read from the fitted curve at half-maximal effect. The conditions noted are these: MM1S myeloma viability, CellTiter-Glo ATP luminescence, 48 h; series mostly up to 45.8 µM. In short, it runs like this:
as §1

A short description of experiment [4]: Quantitative High-Throughput drug screen in 47 multiple myeloma cell lines against the NCATS MIPE library collection: MM1R_ATCC cell viability assay (AID 1918981). Also: nearly all actives have a fitted effect of over 35% in size. Also: potency is read from the fitted curve at half-maximal effect. The note with it: MM1R multiple myeloma cells, CellTiter-Glo viability, 48 h; series mostly up to 45.8 µM. In a few lines:
as §1

Experiment [5] in a line: Quantitative High-Throughput drug screen in 47 multiple myeloma cell lines against the NCATS MIPE library collection: LP1_DSMZ cell viability assay (AID 1918982). Also: nearly all actives have a fitted effect of over 35% in size. Also: potency is read from the fitted curve at half-maximal effect. The note with it: LP1 myeloma viability, CellTiter-Glo ATP luminescence, 48 h; series mostly up to 45.8 µM. In short, it runs like this: as §1
Experiment [6] is described as follows: Quantitative High-Throughput drug screen in 47 multiple myeloma cell lines against the NCATS MIPE library collection: L363_DSMZ cell viability assay (AID 1918984). Also: nearly all actives have a fitted effect of over 40% in size. Also: potency is read from the fitted curve at half-maximal effect. The conditions noted are these: L363 myeloma viability, CellTiter-Glo ATP luminescence, 48 h; series mostly up to 45.8 µM. In a few lines:
as §1

A short description of experiment [7]: Quantitative High-Throughput drug screen in 47 multiple myeloma cell lines against the NCATS MIPE library collection: KMS28PE_JCRB cell viability assay (AID 1918983). Also: nearly all actives have a fitted effect of over 35% in size. Also: potency is read from the fitted curve at half-maximal effect. The note with it: KMS28PE multiple myeloma viability, CellTiter-Glo ATP, 48 h; series mostly up to 45.8 µM. In short, it runs like this:
as §1

Experiment [8] in a line: Quantitative High-Throughput drug screen in 47 multiple myeloma cell lines against the NCATS MIPE library collection: MOLP8_DSMZ cell viability assay (AID 1918977). Also: nearly all actives have a fitted effect of over 45% in size. Also: potency is read from the fitted curve at half-maximal effect. The conditions noted are these: MOLP8 myeloma viability, CellTiter-Glo ATP luminescence, 48 h; series mostly up to 45.8 µM. In short, it runs like this: as §1
Experiment [9] can be described thus: Quantitative High-Throughput drug screen in 47 multiple myeloma cell lines against the NCATS MIPE library collection: MMM1_PLB cell viability assay (AID 1918976). The conditions noted are these: MMM1 myeloma cells viability, CellTiter-Glo, 48 h; series mostly up to 45.8 µM. In short, it runs like this: as §1

On to `CCN(CC)CCCCNc1ncc2cc(-c3cc(OC)cc(OC)c3)c(NC(=O)NC(C)(C)C)nc2n1`, for which the Potency was 11.8 µM (active) in experiment [1]; 20.9 µM (active) in experiment [3]; 23.5 µM (active) in experiment [4]; 16.6 µM (active) in experiment [5]; 14.8 µM (active) in experiment [6]. For the same compound, the Potency entry in [2] was “inactive”.
Turning to `Clc1cccc(-n2nnnc2NCc2ccccc2Oc2ccccn2)c1Cl`, the Potency result in [1], in experiment [2], in experiment [3], in [4] and in [7] was “inactive” in each case.
Regarding `O=c1c2ccccc2nc2n1CCc1c-2[nH]c2ccccc12`, the Potency entry in experiment [8], in experiment [2], in experiment [5] and in experiment [7] was “inactive” throughout.
For the compound `CCCCCCCCCC(=O)N[C@@H](Cc1c[nH]c2ccccc12)C(=O)N[C@H](CC(N)=O)C(=O)N[C@@H](CC(=O)O)C(=O)N[C@@H]1C(=O)NCC(=O)N[C@@H](CCCN)C(=O)N[C@@H](CC(=O)O)C(=O)N[C@H](C)C(=O)N[C@@H](CC(=O)O)C(=O)NCC(=O)N[C@H](CO)C(=O)N[C@@H]([C@@H](C)CC(=O)O)C(=O)N[C@@H](CC(=O)c2ccccc2N)C(=O)O[C@@H]1C`, the Potency entry in experiment [8], in experiment [1], in experiment [2], in experiment [4], in experiment [7] and in experiment [6] was “inactive” each time.
Take `O=C(O)C1(Cc2cccc(Nc3nccs3)n2)CCC(Oc2cccc(Cl)c2F)CC1` (centres undefined): the Potency in experiment [3] was 0.332 µM (active); in experiment [4] it was 0.469 µM (active).
Turning to `CC=CC1=C(C(=O)O)N2C(=O)[C@H](NC(=O)[C@H](N)c3ccc(O)cc3)[C@@H]2SC1`, the Potency result in [8] and in [6] was “inactive” in each case. For the same compound, the Potency in experiment [3] was 14.8 µM (active).
For `Nc1ccn([C@@H]2CS[C@H](CO)O2)c(=O)n1`, the Potency entry in [8], in experiment [4], in experiment [7] and in experiment [6] was “inactive” throughout. Further, the Potency in experiment [1] is 38.2 µM (active).
Take `CC(O)C1C(=O)N2C(C(=O)O)=C(SC3CNC(C(=O)N(C)C)C3)C(C)C12` (centres undefined): in experiment [1], the Potency entry is “inactive”.
For `Cc1c(Cn2c(C)nc3c(C(=O)O)cc(N4CCOCC4)cc32)cccc1C(F)(F)F`, the Potency entry in [8], in experiment [5] and in [7] was “inactive” in each case. In addition, the Potency in [3] was 0.0662 µM (active).
For `O=C1CCC[C@@H]2[C@H]3CCC[N+]4([O-])CCC[C@@H](CN12)[C@@H]34` (some centres undefined), the Potency entry in experiment [1], in experiment [2], in experiment [5] and in experiment [6] was “inactive” each time.
`COc1cc(C(C)C)c2c(c1)S(=O)(=O)N(COc1cc(=O)n3cccc(OCCN4CCCCC4)c3n1)C2=O`: the Potency was 20.9 µM (active) in experiment [1], 11.8 µM (active) in [3] and 18.7 µM (active) in [6]. Besides, in experiment [2], the Potency entry is “inactive”.
Regarding `COc1cc(Nc2ncc(F)c(Nc3ccc4c(n3)N(COP(=O)(O)O)C(=O)C(C)(C)O4)n2)cc(OC)c1OC`, the Potency in experiment [1] is 3.72 µM (active); in experiment [3], 20.9 µM (active); in experiment [6], 2.35 µM (active).
As to `CC1COC2(CCN(c3nc(=O)c4cc(C(F)(F)F)cc([N+](=O)[O-])c4s3)CC2)O1` (centres undefined), the Potency result in [8], in experiment [2], in [3], in experiment [5] and in experiment [7] was “inactive” throughout.
In the case of `NC(=O)c1c(OCc2c(F)cc(Br)cc2F)nsc1NC(=O)NCCCCN1CCCC1`, the Potency is 26.4 µM (active) in [8], 2.96 µM (active) in experiment [3], 20.9 µM (active) in experiment [4] and 18.7 µM (active) in experiment [7]. Moreover, the Potency result in experiment [6] is “inactive”.
Take `CS(=O)(=O)c1ccc(-c2cnc(N)c(C(=O)Nc3ccccc3)n2)cc1`: the Potency entry in [1], in [2], in experiment [5] and in experiment [7] was “inactive” in each case. Further, the figures for the Potency in [3] and in experiment [4] were 9.35 µM (active) and 5.26 µM (active), respectively.
Regarding `CC(C)(O)CCc1ccc(OCc2cc(-c3cccc(OC(F)F)c3)c3ncccc3c2)cc1`, the Potency result in [2], in experiment [5], in experiment [7] and in experiment [6] was “inactive” in each case. The Potency in experiment [3] was 14.8 µM (active).
With `COc1cccc(Nc2c(C(N)=O)cnc3c(C)cc(S(=O)(=O)c4cccc(C(=O)N(C)C)c4)cc23)c1`, the Potency entry in [7] was “inactive”.
Take `c1ccc2c(CCNc3ccc(Nc4ccncc4)cc3)c[nH]c2c1`: the Potency is 13.2 µM (active) in experiment [9]; 2.96 µM (active) in experiment [3]; 3.32 µM (active) in [4]; 18.7 µM (active) in experiment [7]; 4.69 µM (active) in [6]. Moreover, the Potency entry in experiment [2] was “inactive”.
On to `Nc1cccc(-c2cc3c(Oc4cccc(O)c4)ncnc3[nH]2)c1`, for which the Potency in experiment [1] is 23.5 µM (active); in experiment [3], 3.32 µM (active). Moreover, the Potency result in experiment [2] and in experiment [6] was “inactive” each time.
